Results from the supplement of paper PMC11417369.
The full ranking holds about 25,000 sequences; the median of “ln(normalized median fluorescence intensity)” is about 9.7, and the highest 2% start at about 11. The sample holds the highest values, similar sequences and a random draw of the others, so the mix is not that of the screen.

Test system: PfAP2-HC AP2 domain (GST-tagged)
Experiment: gcPBM binding intensity (ln(normalized median fluorescence intensity)); higher = stronger DNA binding
Procedure, shortened: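 Binding of GST-tagged P. falciparum DNA-binding domains, expressed in E. coli and used at about 25 μg on average, was carried out for 1 h in 1× PBS containing 1% milk, 0.2 mg/ml BSA, 0.5% salmon testes DNA and 0.03% Triton X-100. The target was an Agilent 4 × 180k array of primer-extended double-stranded 36-bp intergenic genomic probes plus negative controls, read with Alexa488 anti-GST antibody at 488 nm. Binding intensity is the highest Masliner-normalised natural-log median intensity across replicate spots of either probe orientation.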

Sequence | gcPBM binding intensity (ln)
AACTATAACTAAAAAAATCACATAAAATATTTTATT [TGCATGCA_negctrl_site363] | 9.46
ACATACATACCCCCACGTACGTACCGAAACACCACC [XGTACX_site1982] | 9.84
TATAGCAAAAAATTTACACACATGTTTTTTCTATAC [CACACA_site325] | 9.9
TATAGATACAGATACACACACACACCGACATATATA [CACACA_site5832] | 10.7
AGTATACATATATATACACACATATATATATATATA [CACACA_site300] | 9.8
ATTTTTTTGTTATTGTTGAAAAGATGGTTCTTTTTT [CACACA_negctrl_site1346] | 9.52
CATATATACACATACACACACACACGGACACGCACA [CACACA_site6910] | 10.5
ATAATCCTGAAACACACACACACACCCATAAATAAA [CACACA_site481] | 11.1
CAATCAAATAGACACACACACACCTAAACATAAAAG [CACACA_site7322] | 11.1
TCTTTTTAAATATATACACACCGTGTCTACAGATAC [CACACA_site5784] | 9.88
TATATAAATATACATTGTACTCAACATTTTCATTAA [XGTACX_site3690] | 9.62
TTTATTTATTTATTCTTATTTTTTTTTTTTTTTACT [CACACA_negctrl_site257] | 9.49
TCTTCCATTTTTATTACACACATAAATATGAAATCG [CACACA_site3471] | 9.74
ACATATCTATCGTTTTTAATTGTATATTATTATAAC [TGCATGCA_negctrl_site144] | 9.76
ATGATACATAAAGAATATAAAACATGAAATATAATA [CACACA_negctrl_site1461] | 9.79
TCTCATAGGAAACACACACACACACCCACATATATA [CACACA_site1738] | 11
AAAAAAAAAAAACACACACACATAGACCTCCAATAG [CACACA_site3562] | 10.3
CAAAGATATATAAACACACAAATATAACATATATAC [CACACA_site7395] | 9.99
GTATGTATAATATACACACTCACAAGCATTCAAATA [CACACA_site267] | 9.76
TATTATATAAAATATTTTATTATATCATCTTCTCTA [XGTACX_negctrl_site319] | 9.44
TTAATACCCGGACACACACACACAAAATAAAATACA [CACACA_site4296] | 10.6
AAAAGAAAAAGAAAAACACACATAAATATAAATATA [CACACA_site1879] | 10.2
AATATTTTTTTATAAACACACATATATATAAATATA [CACACA_site3524] | 9.53

Sequence | gcPBM binding intensity (ln)
GATAACATAATATGTTGTACATAAAAATTTTTATCA [XGTACX_site1969] | 9.62
TTGTAGGAATTTATTTTGACTGATAATTAATACGTT [GTGCAC_negctrl_site46] | 9.47
ATATTTATTTATAATTGTACTAATAATATATTTTAA [XGTACX_site587] | 9.51
CACGCACGCAGACACACACACACACGCACATATATA [CACACA_site6303] | 10.6
TTTCATTTCACAGACACACACACACCCTATATTTCC [CACACA_site3906] | 11.2
TATACACCCAGACACACACACACACCCAAAAAAAAA [CACACA_site497] | 10.9
TATCATTTGGTCTTTTACTTTTTCTGTTTTTTTTTT [CACACA_negctrl_site976] | 9.91
TTTTTTAAAAAAGTTTTCTGTATTTATATATATATA [CACACA_negctrl_site31] | 9.48
AACATTATAAGACACACACACACATATATATATATA [CACACA_site8259] | 10.8
TATAAAAATAAGCACACACACAAATATATATTTATT [CACACA_site922] | 10.3
AATATTATATTTTATTGTACTAATAAAAATATATGC [XGTACX_site5435] | 9.43
TGTTGCAAAACAAAAAAAAAAAAAAAAAATAATAAT [CACACA_negctrl_site1642] | 9.52
TTTCTTTTTTTTTTTTTTTCTTTTTTTTTTTTTTTC [CACACA_negctrl_site1025] | 9.2
AAAAAAAAAAGACACACACACATAGACCTCCAATAG [CACACA_site7646] | 10.5
TATTTATTAAAACACACACACACACCCACAAAATAA [CACACA_site241] | 10.5
ATATAATATACTTATTGTACTTATTTAAAATACTAA [XGTACX_site4266] | 9.58
ACACAAAAATAGTTTTTTATATTGTTAACCTTATAT [XGTACX_negctrl_site123] | 9.71
TAATAAATAAATGACACACACACACGCAAAAAAAAA [CACACA_site7275] | 10.6
ATATATATAAAACACACACACAAAAAAAATAAAGAC [CACACA_site117] | 11.2
ATAATATGAAAACACACACACACACTAGAAAAAAAA [CACACA_site5153] | 10.9
TAAAGAGTCATGTGGTGTACCTGCTTCACCACATAT [XGTACX_site1288] | 9.4
AAATCATGTTGAAGGGGTACAAAATATGTAATGTTG [XGTACX_site6222] | 9.82
AAAAAAAAAATATCATGTACAAATATAATAAAATTT [XGTACX_site3896] | 9.79

Sequence | gcPBM binding intensity (ln)
ATAAATAAAGGACACACACACACACTAATAAAAAAA [CACACA_site8840] | 11.4
AACACGCGCGGACACACACACACACCCACATATATA [CACACA_site5252] | 11.3
GATACCTATAGACACACACACATACCTATATACATA [CACACA_site7586] | 10.9
CACCCATACAGACATACACACACATATATATTAATA [CACACA_site8077] | 10.2
GATATGGAATATATGTGTACATATATATATATTATA [XGTACX_site1724] | 9.77
ATACAATACAAAAACACACACAAAAAAAGAAAAGGA [CACACA_site2156] | 10.4
TACAGATACAGATACACACACACACCGAAATAAATA [CACACA_site4865] | 11
TTGAGAAAAATTAATGGTACACATATTATAAGTATA [XGTACX_site6539] | 9.7
AAAAAAAAAAAAAATACACACACATAAAAAAAAAAA [CACACA_site8555] | 10.9
TTTTTTTTTTTGATTTGTACACAAAAAAAATATATG [XGTACX_site4547] | 9.42
ATAAAAAAAGGACACACACACATATATATATATATA [CACACA_site5662] | 10.8
AAACCGTGGGAGCACACACACACACGCGCACATATA [CACACA_site6288] | 10.5
TGGTAATACCCATACACACACACATACACATATATA [CACACA_site8877] | 10.3
TCATATATTCAAAAATTTAAAGTTAATAAAACTTGA [CACACA_negctrl_site1546] | 9.06
GTAAAAATAAAAACTGGTACACAAGTTGTTATAAAA [XGTACX_site502] | 9.76
GGGGACGCGGGTGGGGGTACTCACACTATGCAAAAT [XGTACX_site7745] | 9.74
CATACATACGGACACACACACATATATATATATATA [CACACA_site5598] | 10.4
GAAATATTTAGACACACACACAAACATATAAATATA [CACACA_site6980] | 11.1
CAATTTTACTCATAAACACACATATAGATGTTATTA [CACACA_site7474] | 9.6
TATGTGAATATAATCACACACAATACGGAAAGAGAC [CACACA_site7311] | 11.2
TATATATATTTATGCACACAAAATATATTATATAAT [CACACA_site5955] | 9.67
TGGTATATACGACACACACACATATGTATAAATATA [CACACA_site6561] | 10.9
ATATCTTATATTATCACACACACACCCACAAAACAG [CACACA_site1464] | 11.5

Sequence | gcPBM binding intensity (ln)
AAAAAAAAGAAAAACACACACATATATATATAGAAT [CACACA_site1006] | 11.3
CAAAAGGATAGGCACACACACACACCCATATATATA [CACACA_site2199] | 11.1
ATAGTATACAGACACACACACACACCGATATATATA [CACACA_site8511] | 10.7
CACACCCACAGACACACACACACATATATAATATAT [CACACA_site594] | 11.4
AATATATACATATATACACACACATATATATATATA [CACACA_site8907] | 10.2
CAATATAAAAAACACACACACAAACATATATTTATA [CACACA_site3703] | 10.5
AAAAAACAAAAACACACACACACATATATATATATA [CACACA_site3654] | 10.9
AATCGTGTTCTGAATACACACTAATACAAATTTGTA [CACACA_site6058] | 9.75
TGAATAATAAAAAATACACACACATATATATATATT [CACACA_site9146] | 10.1
AATGAACTCACGAGCACACACACACCGATATATATA [CACACA_site4710] | 11
AAAACAAAAGAATTCACACATATATATATATATATA [CACACA_site4777] | 10.2
TTGGCATACAGACACACACACACACCCCCACATATA [CACACA_site590] | 10.9
AAAATACACAACATATATATATATATATATATATAT [XGTACX_negctrl_site21] | 9.62
AATAAACATAAATACACACACAAAAAAAAAAACATA [CACACA_site4396] | 10.3
TTTTGTTTATGTGTGCATTATATTATATTTTTTATT [TGCATGCA_negctrl_site146] | 10.1
AAAAAAAAAAAAAACACACACAACACCCATACCTTA [CACACA_site3621] | 11.2
AATCCTTACGGACACACACACACGAATAAATAAAAA [CACACA_site4422] | 11
AATTTTTTATTAAACACACAAACATATATATATATA [CACACA_site1937] | 9.66
AGCATATTATCATATTGTACATATTATAATATATAT [XGTACX_site3907] | 9.69
TTATTCTTTTAATATACACACTTTGTCTTTTCGCGC [CACACA_site5525] | 9.9
ATAAAAATTGATTATACACACGCGCACCCACAACAA [CACACA_site3536] | 10.3
